From PubChem BioAssay AID1159580 (chemical genetic matrix, 2015)
Hit rate of the full screen: of about 5,500 compounds, about 2,000 (36%) were called active. Another 18% or so got no clear call; they are omitted. Cut-off read from the data, not from the text of the source: active = normalized growth mostly below about 0.91 (no sharp cut-off); inconclusive = no clear call, values can overlap the other calls; inactive = mostly above about 0.92. Some of the results follow.

Experiment: chemical genetic growth profiling, strain panel (AID 1159580);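 note: tested at 20 µM; growth read once vehicle control cultures reached saturation at 30 °C; 1 = growth at the plate median or of vehicle wells; lower values mean less growth of the strain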
Conditions: growth OD

Measured: normalized growth

CCOC(=O)c1c(C)cc(OC)cc1O
inactive: S. cerevisiae deletion strains, locus YJR075W, strain HOC1, stronger effect = lower value 0.936 | S. cerevisiae deletion strains, locus YKL009W, strain mrt4, stronger effect = lower value 0.939 | S. cerevisiae deletion strains, locus YKL068W, stronger effect = lower value 0.956 | S. cerevisiae deletion strains, locus YKL085W, strain MDH1 (second series), stronger effect = lower value 0.946 | S. cerevisiae deletion strains, locus YKL085W, strain MDH1, stronger effect = lower value 0.946 | S. cerevisiae deletion strains, locus YKL160W, strain elf1, stronger effect = lower value 0.976 | S. cerevisiae deletion strains, locus YKL190W, strain CNB1, stronger effect = lower value 0.996 | S. cerevisiae deletion strains, locus YKR026C, strain gcn3, stronger effect = lower value 0.951 | S. cerevisiae deletion strains, locus YKR091W, strain srl3, stronger effect = lower value 0.971 | S. cerevisiae deletion strains, locus YLL001W, strain dnm1, stronger effect = lower value 0.962 | S. cerevisiae deletion strains, locus YLL026W, stronger effect = lower value 0.965 | S. cerevisiae deletion strains, locus YLL041C, strain sdh2, stronger effect = lower value 0.96 | S. cerevisiae deletion strains, locus YLR027C, strain aat2, stronger effect = lower value 0.963 | S. cerevisiae deletion strains, locus YLR039C, strain RIC1, stronger effect = lower value 0.872 | S. cerevisiae deletion strains, locus YLR058C, strain SHM2, stronger effect = lower value 0.993 | S. cerevisiae deletion strains, locus YLR102C, strain apc9, stronger effect = lower value 0.946 | S. cerevisiae deletion strains, locus YLR221C, strain rsa3, stronger effect = lower value 0.949 | S. cerevisiae deletion strains, locus YLR258W, strain gsy2, stronger effect = lower value 0.964 | S. cerevisiae deletion strains, locus YLR262C, strain YPT6, stronger effect = lower value 0.928 | S. cerevisiae deletion strains, locus YLR268W, strain sec22, stronger effect = lower value 0.958 | S. cerevisiae deletion strains, locus YLR330W, strain CHS5, stronger effect = lower value 1.01 | S. cerevisiae deletion strains, locus YLR342W, strain FKS1 (second series), stronger effect = lower value 0.971 | S. cerevisiae deletion strains, locus YLR342W, strain FKS1, stronger effect = lower value 0.984 | S. cerevisiae deletion strains, locus YLR357W, strain rsc2, stronger effect = lower value 0.969 | S. cerevisiae deletion strains, locus YLR370C, strain arc18, stronger effect = lower value 0.981 | S. cerevisiae deletion strains, locus YLR371W, strain rom2, stronger effect = lower value 0.962 | S. cerevisiae deletion strains, locus YLR384C, strain iki3, stronger effect = lower value 0.972 | S. cerevisiae deletion strains, locus YLR418C, strain cdc73, stronger effect = lower value 0.891 | S. cerevisiae deletion strains, locus YML016C, strain PPZ1, stronger effect = lower value 0.988 | S. cerevisiae deletion strains, locus YML032C, strain rad52, stronger effect = lower value 0.91 | S. cerevisiae deletion strains, locus YML120C, strain ndi1, stronger effect = lower value 0.972 | S. cerevisiae deletion strains, locus YML124C, strain tub3, stronger effect = lower value 0.947 | S. cerevisiae deletion strains, locus YMR058W, strain fet3, stronger effect = lower value 0.968 | S. cerevisiae deletion strains, locus YMR078C, strain ctf18, stronger effect = lower value 0.926 | S. cerevisiae deletion strains, locus YMR125W, strain sto1, stronger effect = lower value 1 | S. cerevisiae deletion strains, locus YMR129W, stronger effect = lower value 0.977 | S. cerevisiae deletion strains, locus YMR205C, strain PFK2, stronger effect = lower value 0.887 | S. cerevisiae deletion strains, locus YMR223W, strain ubp8, stronger effect = lower value 0.924 | S. cerevisiae deletion strains, locus YMR231W, strain pep5, stronger effect = lower value 0.985 | S. cerevisiae deletion strains, locus YMR263W, strain SAP30, stronger effect = lower value 0.985 | S. cerevisiae deletion strains, locus YMR307W, strain GAS1, stronger effect = lower value 0.996 | S. cerevisiae deletion strains, locus YNL067W, strain RPL9B, stronger effect = lower value 0.99 | S. cerevisiae deletion strains, locus YNL128W, strain TEP1, stronger effect = lower value 1.01 | S. cerevisiae deletion strains, locus YNL153C, strain GIM3, stronger effect = lower value 0.989 | S. cerevisiae deletion strains, locus YNL183C, strain NPR1, stronger effect = lower value 0.872 | S. cerevisiae deletion strains, locus YNL209W, strain ssb2, stronger effect = lower value 0.992 | S. cerevisiae deletion strains, locus YNL233W, strain BNI4, stronger effect = lower value 0.98 | S. cerevisiae deletion strains, locus YNL248C, strain rpa49, stronger effect = lower value 0.936 | S. cerevisiae deletion strains, locus YNL250W, strain rad50, stronger effect = lower value 0.963 | S. cerevisiae deletion strains, locus YNL271C, strain bni1, stronger effect = lower value 0.949 | S. cerevisiae deletion strains, locus YNL298W, strain CLA4, stronger effect = lower value 0.965 | S. cerevisiae deletion strains, locus YNL322C, strain KRE1 (second series), stronger effect = lower value 0.952 | S. cerevisiae deletion strains, locus YNL322C, strain KRE1, stronger effect = lower value 0.989 | S. cerevisiae deletion strains, locus YNR049C, strain mso1, stronger effect = lower value 0.967 | S. cerevisiae deletion strains, locus YNR052C, strain pop2, stronger effect = lower value 0.976 | S. cerevisiae deletion strains, locus YOL006C, strain TOP1, stronger effect = lower value 0.77 | S. cerevisiae deletion strains, locus YOL012C, strain htz1 0.775 | S. cerevisiae deletion strains, locus YOL147C, strain pex11, stronger effect = lower value 0.947 | S. cerevisiae deletion strains, locus YOR001W, strain rrp6, stronger effect = lower value 0.974 | S. cerevisiae deletion strains, locus YOR061W, strain CKA2, stronger effect = lower value 1 | S. cerevisiae deletion strains, locus YOR069W, strain VPS5, stronger effect = lower value 0.989 | S. cerevisiae deletion strains, locus YOR070C, strain gyp1, stronger effect = lower value 0.963 | S. cerevisiae deletion strains, locus YOR080W, strain dia2, stronger effect = lower value 0.997 | S. cerevisiae deletion strains, locus YOR083W, strain WHI5, stronger effect = lower value 0.955 | S. cerevisiae deletion strains, locus YOR106W, strain vam3, stronger effect = lower value 0.936 | S. cerevisiae deletion strains, locus YOR136W, strain idh2, stronger effect = lower value 0.955 | S. cerevisiae deletion strains, locus YOR144C, strain elg1, stronger effect = lower value 0.957 | S. cerevisiae deletion strains, locus YOR231W, strain MKK1, stronger effect = lower value 0.924 | S. cerevisiae deletion strains, locus YOR265W, strain rbl2, stronger effect = lower value 0.962 | S. cerevisiae deletion strains, locus YOR290C, strain snf2, stronger effect = lower value 0.929 | S. cerevisiae deletion strains, locus YOR316C, strain cot1, stronger effect = lower value 0.964 | S. cerevisiae deletion strains, locus YPL051W, strain arl3, stronger effect = lower value 0.96 | S. cerevisiae deletion strains, locus YPL055C, strain LGE1, stronger effect = lower value 0.972 | S. cerevisiae deletion strains, locus YPL078C, strain atp4, stronger effect = lower value 0.932 | S. cerevisiae deletion strains, locus YPL106C, strain sse1, stronger effect = lower value 1.02 | S. cerevisiae deletion strains, locus YPL240C, strain hsp82, stronger effect = lower value 0.987 | S. cerevisiae deletion strains, locus YPL241C, strain CIN2, stronger effect = lower value 0.991 | S. cerevisiae deletion strains, locus YPL256C, strain CLN2, stronger effect = lower value 0.866 | S. cerevisiae deletion strains, locus YPR119W, strain clb2, stronger effect = lower value 0.933 | S. cerevisiae deletion strains, locus YPR141C, strain kar3, stronger effect = lower value 0.946 | S. cerevisiae deletion strains, locus YPR163C, strain tif3, stronger effect = lower value 0.957 | S. cerevisiae deletion strains, locus YPR167C, strain met16, stronger effect = lower value 0.96 | S. cerevisiae deletion strains, strain wtn01, stronger effect = lower value 0.928 | S. cerevisiae strains, strain wild type, stronger effect = lower value 0.978
active: S. cerevisiae deletion strains, locus YKR001C, strain vps1, stronger effect = lower value 0.842 | S. cerevisiae deletion strains, locus YLR113W, strain HOG1, stronger effect = lower value 0.835 | S. cerevisiae deletion strains, locus YLR262C, strain YPT6 (second series), stronger effect = lower value 0.731 | S. cerevisiae deletion strains, locus YLR320W, strain mms22, stronger effect = lower value 0.859 | S. cerevisiae deletion strains, locus YNL071W, strain lat1, stronger effect = lower value 0.795 | S. cerevisiae deletion strains, locus YNL307C, strain MCK1, stronger effect = lower value 0.734 | S. cerevisiae deletion strains, locus YOR184W, strain ser1, stronger effect = lower value 0.808 | S. cerevisiae deletion strains, locus YOR270C, strain vph1, stronger effect = lower value 0.727
